Measurements published in the supplement of paper PMC6555819.

Legend:
Assay in all cases: PBM binding z-score (relative to random genomic background probes); higher = stronger binding; sequences stand for … in GC…GCGATTGACAGCGTAGAATGAAGG
[1] = test system: RARb homodimer (NR concentration 270 nM)
In short: (§1)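 Antibodies against each partner of ligand-free nuclear receptor dimers (one per run) detected binding on custom Agilent 4×180K protein-binding microarrays after 1 h incubation. The double-stranded probes had 34-nt variable regions carrying direct-repeat seeds, single-nucleotide variants, half-site ablations and random human genomic background sequences. Binding z-scores, from regression-normalized fluorescence, use the random background probes as reference.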

[2] = test system: RARg:RXRa (NR concentration 270 nM, RXRa partner concentration 90 nM)
In short: as §1

[3] = test system: RARg homodimer (NR concentration 270 nM)
In short: as §1

[4] = test system: RXRa DBDmut IVT, anti-RXR (DBD mutation: RXRa K156A/R161A, NR concentration 90 nM)
In short: as §1

[5] = test system: RXRa homodimer (NR concentration 180 nM)
In short: as §1

[6] = test system: THRa:RXRa (NR concentration 90 nM, RXRa partner concentration 90 nM)
In short: as §1

[7] = test system: THRa homodimer (NR concentration 90 nM)
In short: as §1

[8] = test system: VDR homodimer (NR concentration 270 nM)
In short: as §1

Sequence	PBM binding z-score [1]	PBM binding z-score [2]	PBM binding z-score [3]	PBM binding z-score [4]	PBM binding z-score [5]	PBM binding z-score [6]	PBM binding z-score [7]	PBM binding z-score [8]
AGTCAAAGTTCAGGACGAGCTAACGTAAAGCACG	2.77	4.22	4.84	2.68	2.83	1.95	0.278	1.5
CCAGACAGGTGAAAGGTAACACAGTCTGGTACGC	1.1	1.72	1.07	-0.201	2.27	1.02	-0.219	-0.147
CAAACTAGGTCAAGACGTCAAAGTCCGCTTCCCG	3.2	4.09	4.74	1.65	3	2.68	0.895	0.581
CGTCCAAGGTCAAGGTCAGTGGAAGAGACTCGAA	5.13	6.64	7.58	3.79	6.05	4.21	3.67	3.15
TCGGGTAGGTTAGGGGCATTCAGAATGGCGTCGA	1.88	1.07	1	0.943	1.02	2.44	1.61	1.79
CCTACTGGGCCAAGAAAGGTCATTGATTCAGTGA	4.44	3.99	3.46	0.261	4.4	3.43	0.419	2.23
GCGACTGGGGCATGAGCAGGTTACCATAACTTAA	0.894	0.84	0.396	-0.489	0.385	0.664	-0.144	-0.116
AATACAGGGTCACTAGGCCAGAGTAGGTACGAAT	3.61	5.13	4.83	2.83	5.52	3.38	1.27	2.5
GCTGCTAGGACAGGTTGGTCAGCTAACGGGTACG	0.214	-0.345	0.153	-0.341	-0.463	-0.106	-0.393	-0.149
CCTAGTTGGTCAAGGCCACACACGCTATAGGTAC	1.52	0.785	1.19	0.685	0.442	1.07	1.18	0.836
TCTAGTTGGTCACGGAGTTCACACACGACGGGTA	3.11	2.99	2.63	1.79	2.81	1.66	0.539	5.75
CCTACTAGTTGACCATAAGGGCAACCGAAGCTCG	1.92	0.922	0.714	0.0414	0.509	1.75	1.28	0.643
ATATGTAGGTTAAGGGTCATTTAGGTTGGTTCGC	4.09	4.79	3.29	2.35	6.16	3.72	1.76	3.97
GAAACAGGGTCAGCTAGAGGCCAGAGTATGGAAA	3.26	6.78	4.43	1.52	4.28	3.13	0.117	0.821
CCTACTGGGCCCCGAAAGGTCATTGATTCAGTGA	4.21	4.35	3.23	-0.457	4.99	3.04	1.03	1.81
AGTCACAGTTCAGGACGAGGTAACGTAAAGCACG	1.66	2.48	1.95	1.31	1.28	3.34	1.84	0.905
CCGACTGGGGCATAAGGTTACCCTAAGCCAGCCC	1.42	1.27	0.806	-0.487	1.07	1.79	1.55	-0.217
CCTACTGGGCCACGAAATGTCATTGATTCAGTGA	0.607	0.2	0.479	-0.374	-0.0138	0.211	-0.319	-0.54
ATATGTAGGTTAGCTGGGGTCATTCAAACTAGGC	4.02	4.22	3.15	2.15	5.57	5.16	3.52	5.71

Sequence	PBM binding z-score [1]	PBM binding z-score [2]	PBM binding z-score [3]	PBM binding z-score [4]	PBM binding z-score [5]	PBM binding z-score [6]	PBM binding z-score [7]	PBM binding z-score [8]
CCTACTTGGCCATCAGGTCATTGATATCAACGTT	2.89	2.15	2.12	1.5	1.43	3.39	3.64	2.19
AACTCTAGGTAAAGTTCAGTGAAAGATCGATAGA	2.3	1.97	2.32	1.44	1.19	0.938	-0.396	1.64
ACAGACGGGTGAGTGAAGGTAACTCAGCTGGACG	0.0268	-0.0676	0.0149	-0.71	0.204	1.45	-0.184	-0.714
GCGACTGGGGCAAAGCAGGTTAACATAAGGTTGG	1.27	0.386	0.747	-0.0641	0.513	3.19	0.0848	-0.0745
GCTATTAGTTGAAAGGGCAACCGCATGATTCTCG	1.73	1.4	1.04	0.935	1.29	0.332	-0.105	0.195
CCTGCTAGGTCAGTGGTCAGCTAAAGCAGCTCGC	2.63	2.56	3.82	0.821	0.693	1.51	0.454	-0.319
TCTATTAGTTGAAGCGCAACCGACGAGTCCGTTT	-0.298	-0.0942	-0.507	1.16	0.302	-0.201	-0.12	0.818
GCTTGCAGATCAAGGTTAAGAAAGACTAAGCTAA	-0.0263	0.321	0.141	-0.00088	0.55	1.16	-0.514	-0.323
CTACCAAGGTGAACAAGGTCATTGATTACTATTC	3.82	3.75	3.4	2.28	4.27	4.18	3.41	4.4
GATACAGGGTCAGCTAGTGGCCAGAGTATGGAAA	2.79	4.73	4.32	1.25	3.81	2.46	0.162	0.556
CCTAGCAGCCCAGGGTCACTCAAGCATTTCGCTT	2.69	2.9	2.45	0.289	3.38	2.77	1.13	1.33
GCTCGGAGGACAAGGTCCGAGCTTTGTCCGTAGA	0.2	-0.185	0.242	-0.26	-0.792	0.554	-0.414	-0.775
AGAACGAGGCCACGCTGAGTTGATAGCAGAGTAG	0.176	0.764	1.22	0.267	0.15	1.02	-0.00748	0.389
ACAAGCAGGCCAAGTTTGGGTCACTCAAACAAAG	2.34	2.8	1.88	-0.286	1.1	2.47	0.738	-0.0153
TGAATGAGGTTAAAGATCAGAGAACGTGGCGTCG	0.55	2.23	1.36	1.15	3.86	2.28	0.132	0.373
CCGAGTAGGTTATGGGGCACTCAGGCAACGGTGA	0.946	0.475	0.553	-0.264	0.805	0.385	0.0948	0.0125
CCTACTGGGCCAAGGTCATCGATCAGTCAAAGCA	3.75	4.18	3.9	0.883	3.79	3.68	2.69	2.38
CGTCAAAGTTCACGGTAACGTAACAGAAAGCAGC	4.26	6.31	7.19	4.62	6.17	2.38	-0.36	4.02
GCTTACGGGTCAAAGGTGATAGCATGAATAGAAT	2.94	5.62	4.21	2.43	7.79	3.15	-0.0269	1.07

Sequence	PBM binding z-score [1]	PBM binding z-score [2]	PBM binding z-score [3]	PBM binding z-score [4]	PBM binding z-score [5]	PBM binding z-score [6]	PBM binding z-score [7]	PBM binding z-score [8]
ATCGAAAGGACGACGAGGTGAGTATACACCGTTT	0.685	1.09	1.42	-0.192	0.371	1.42	0.601	0.0497
AGAATGAGGTTACCAAAGAACAGGGAAACGCTTG	0.612	1.93	1.35	0.909	2.36	2.59	0.733	0.342
ATGTGTAGGTTATCGGGTCATTCAGTTTGCGCAT	3.35	3.59	2.67	1.75	3.57	3.57	3.71	3.91
ATCTCTAGATAAAAGTTCAGTGAATCCCGAGGAT	2.21	1.29	1.8	0.614	0.778	0.538	-0.209	1.35
TCTGCTAGGACAGTTGGTCAGCTAACGAGCTGCC	-0.304	-0.493	-0.356	-0.0894	-0.639	-0.274	-0.784	-1.13
TTACCAAGGTGAAGGTTGTTGATCCCTCTGTAGA	1.02	0.564	0.48	-0.157	0.836	2.06	0.718	-0.156
ATCTCTAGGTAAAGATAGTTCAGTTAATGCAAAT	1.19	0.937	0.915	0.536	0.419	1.27	0.471	0.927
ATATCTAGGTAACCAAGTTCAGTGAATGCCGAAC	1.55	0.963	0.923	0.824	0.83	1.58	0.613	2.63
GATGCTAGGTCAGGTTGGTCAGCTAACGGGTACG	3.1	2.37	3.92	0.468	1.16	1.92	0.898	0.958
AGAACGAGGGCAATGAGTTGATAGCGCGGGTGGC	0.949	0.964	1.44	2.34	0.602	0.756	-0.205	3.3
CCGACTGGGCCAAGGTCATTGATCAGTCAAAGCA	3.28	3.72	3.11	1.4	3.09	3.46	2.09	3.33
TCTTGTAGATCAACAGAAGGTTAAGAAAGATCGA	0.688	0.942	0.329	0.67	1.02	0.733	-0.701	-0.188
CCTACTGGCCCAAAAAGGTCATTGATGCCGATAA	4.52	4.52	4.12	0.618	5.25	3.39	1.13	2.65
CGTCCAAGGTCAAACGTCAGTGAAGAGATGACGG	3.94	6.09	6.4	3.98	6.29	3.76	2.1	3.22
CTCGAAAGCTCGGTTGAGGTGAGTATACGGATAA	-0.282	-0.264	-0.254	-0.28	-0.256	1.85	1.03	-0.293
CTCGAAAGGTCGTGCTCTGGTGAGTATACCAAAC	2.73	4.35	3.14	2.01	4.69	2.61	0.441	0.997
GCTATTTGGTCAGTAAAAGGTCACACACCGGTCG	5.41	5.36	4.76	0.964	5.44	3.91	2.43	2
ATCTCTAGGTAAGACTCAGTTCTGTGAAGAACGC	0.00747	-0.271	0.0813	0.193	-0.166	0.394	0.633	0.278
CCTATTAGTTGACCATAAGGGCAACTGAAGCTCG	2.04	1.5	1.31	0.724	0.69	1.99	1.28	0.824
